# Source: PubChem
# HT1080 IDH1KD tx: kills HT-1080 cells with IDH1 knockdown; HT-1080 IDH1 knockdown viability, ATP luminescence, 48 h; Potency, µM (doses to about 46.1 µM), for the others: at the highest dose activity, negative = toxicity, actives largely listed as cytotoxic; actives 2% (n = 360,000); AID 686971;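 note: potency is the fitted concentration of half-maximal effect; 0% = DMSO wells and -100% = cell-free medium wells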
#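 IDH1KD HT-1080 cells, 750/well, RPMI + 5% FBS; compound pinned after 2 h settling; 48 h, 37 °C; CellTiter-Glo luminescence; % activity normalised to DMSO and no-cell wells; curves fitted, classed by r2 and efficacy.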
# 12-LOX inh: blocks human arachidonate 12S-lipoxygenase; AID 1671190; actives 1.1% (n = 580,000); purified 12hLO, xylenol orange hydroperoxide absorbance; P18054; Potency, µM (titrated, usually from 108 µM), for the others: at the top dose activity change, negative = inhibition, hits mostly inhibitors; note: potency is the fitted concentration of half-maximal effect
# Target sequence (P18054 whole entry, looked up): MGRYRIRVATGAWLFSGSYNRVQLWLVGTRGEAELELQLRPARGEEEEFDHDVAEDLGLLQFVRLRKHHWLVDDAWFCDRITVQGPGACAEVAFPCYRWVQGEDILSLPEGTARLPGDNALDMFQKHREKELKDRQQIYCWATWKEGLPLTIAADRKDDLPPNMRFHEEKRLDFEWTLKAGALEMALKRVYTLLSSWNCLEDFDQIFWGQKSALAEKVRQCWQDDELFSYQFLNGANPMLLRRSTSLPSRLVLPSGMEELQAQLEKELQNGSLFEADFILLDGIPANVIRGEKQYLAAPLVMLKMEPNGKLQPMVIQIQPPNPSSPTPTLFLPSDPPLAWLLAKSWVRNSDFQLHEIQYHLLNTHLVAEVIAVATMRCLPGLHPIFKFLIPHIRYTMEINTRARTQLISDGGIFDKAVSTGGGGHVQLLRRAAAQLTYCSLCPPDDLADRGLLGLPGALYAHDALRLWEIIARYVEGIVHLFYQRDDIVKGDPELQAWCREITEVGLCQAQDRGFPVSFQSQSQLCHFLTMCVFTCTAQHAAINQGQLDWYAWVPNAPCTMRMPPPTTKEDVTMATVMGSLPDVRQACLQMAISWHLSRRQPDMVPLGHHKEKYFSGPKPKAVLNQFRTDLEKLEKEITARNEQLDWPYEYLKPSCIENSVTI
#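 Hydroperoxide product was detected by ferrous iron/xylenol orange as the 573 to 405 nm absorbance ratio. Arachidonic acid at 40 uM (final) was turned over for 30 min at room temperature by 150 nM human 12hLO, pH 7.0 Hepes buffer, after 15 min compound preincubation.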
# TDP1 cell CPT: growth inhibition of DT40 Tdp1-/-;hTDP1 cells with camptothecin (screen for TDP1 inhibitors); chicken DT40 Tdp1-/-;hTDP1 cells + 20 nM CPT, ATP luminescence, 48 h; Potency, µM (series often up to 46.2 µM), without a hit: top-dose activity change, negative = growth inhibition, hits mostly inhibitors; actives 12% (n = 420,000); AID 686979; note: potency is the fitted concentration of half-maximal effect; nearly all actives have a fitted effect of over 55% in size
#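 Cell growth measured by CellTiter-Glo luminescence after a minimum 48 h, 37 C compound exposure with 20 nM CPT in Tdp1-knockout DT40 cells stably expressing hTDP1, seeded 400/well; qHTS titration format.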
# DT40 TDP1 no CPT: qHTS for Inhibitors of human tyrosyl-DNA phosphodiesterase 1 (TDP1): qHTS in cells in absence of CPT | DT40 Tdp1-/- hTDP1 cells, no CPT, ATP luminescence, 48 h | Potency, µM (top dose mostly 46.2 µM), for the others: top-dose activity change, negative = growth inhibition, most hits filed as inhibitors | actives 15% (n = 420,000) | AID 686978, 2013; note: potency is the fitted concentration of half-maximal effect; nearly all actives have a fitted effect of over 55% in size
#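 Seeded 400 DT40-hTDP1 cells/well (vehicle DMSO, no 20 nM CPT); pinned compounds; ≥48 hr at 37 °C; CellTiter-Glo luminescence as viability measure.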
# HT1080-NT tox: kills 2HG-producing HT-1080-NT fibrosarcoma cells. actives 1.6% (n = 360,000). Potency, µM (highest dose often 46.1 µM), inactives show top-dose activity, negative = less viability, actives largely listed as cytotoxic. HT-1080-NT fibrosarcoma viability, CellTiter-Glo ATP luminescence, 48 h;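 note: NT is the 2HG producing partner of a matched IDH1 knockdown line; potency is the fitted concentration of half-maximal effect; 0% = DMSO-treated cells and -100% = media-only wells without cells; nearly all actives have a fitted effect of over 55% in size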
#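 Fibrosarcoma NT cells, 750 per well in 5% FBS RPMI, were exposed to compound for 48 hours. Viability: CellTiter-Glo luminescence.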
# IL-1B inflam inh: inflammasome signaling inhibition, IL-1 beta readout; THP-1 LPS/ATP IL-1B secretion, AlphaLISA, 16 h; hits give low values; activity change, % at 57.5 µM; actives 4.7% (n = 360,000); in the data active = activity change below about -50%; inconclusive = mostly about -30% to -49%
#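 THP-1 cells pretreated 1 hr with compounds (up to 57.5 uM final), then stimulated with LPS (250 ng/mL final) plus ATP (1.25 mM final); secreted IL-1B measured by AlphaLISA after 16 hr, decreased signal indicating inhibition.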
# * marks the source's active call; other numbers are inactive results; ? = inconclusive; · = no result shown; [ ] = dose if it differs, or a comment. This excerpt belongs to a sample that is enriched for hits. Unless noted, calls come from the whole dose curve; as a rule, active = well fitted curve in the direction sought with a large enough effect; inconclusive = small, poorly fitted or top-dose-only effect, or another doubt; inactive = no such curve, though single readings can be large; an effect the other way counts as inactive or inconclusive. Unless noted, % is set by controls: 0 for no effect and ±100 for the full control effect.
SMILES,HT1080 IDH1KD tx,12-LOX inh,TDP1 cell CPT,DT40 TDP1 no CPT,HT1080-NT tox,IL-1B inflam inh
O=C(N/N=C/c1ccc(C(F)(F)F)cc1)c1ccc(O)cc1,?,-7%,?,?,0%,?
Cc1cccc(/C=N\NC(=O)c2ccccc2-n2cccc2)c1,6%,2%,11%,-10%,10%,15
Cc1ccnc(SCC(=O)N2CCN(C(c3ccccc3)c3ccccc3)CC2)n1,14%,-13%,23µM*,16µM*,3%,-9
O=C(O)c1cccc(-c2csc(C(O)(c3ccccc3)C(F)(F)F)n2)c1 (stereo unspecified),5%,1%,2%,-6%,17%,-9
Cc1ccn2c(NC3CCCCC3)c(-c3ccc(C)o3)nc2c1,-24%,·,16µM*,11µM*,?,·
Cc1cc(C)cc(NC(=O)C2CCCN2S(=O)(=O)c2cccc3nsnc23)c1 (stereo unspecified),·,-41%,?,?,·,·
Cc1cc(C(C)(C)C)oc1C(=O)N1CCN(C(=O)c2oc(C(C)(C)C)cc2C)CC1,13%,-7%,18µM*,16µM*,9%,46
CCOc1ccc(OCC)c(NC(=O)C2CCCN(S(=O)(=O)c3ccc(C)cc3)C2)c1 (stereo unspecified),-5%,?,26µM*,16µM*,4%,18
CCOC(=O)c1c(NC(=O)CC2Nc3ccccc3NC2=O)sc(C)c1C (stereo unspecified),-10%,66%,8.2µM*,18µM*,-5%,-5
O=C(NNC(=S)NC(=O)c1ccccc1[N+](=O)[O-])c1ccccc1O,-12%,-7%,?,18µM*,-17%,25
CC(C)c1noc([C@@H]2C[C@H](NC(=O)Nc3ccccc3)CN2C)n1,·,26%[176 µM],·,·,·,·
CS(=O)(=O)N(CC(=O)Nc1ccccc1C(=O)NCC1CCCO1)c1ccc(F)c(F)c1 (stereo unspecified),·,25%,·,·,·,·
CCSc1nc(N2CCCCC2)c2c(c1C#N)CCCC2,22%,1%,?,16µM*,14%,35
CCCc1nn2c(=O)cc(COC(=O)c3cccc(NC(=O)COc4ccc(F)cc4)c3)nc2s1,·,-11%,1%,-11%,·,·
NC(Cc1ccc(C(F)(F)F)cc1)c1csc(Nc2cc(NCc3ccco3)ncn2)n1 (stereo unspecified),16µM*,?,21µM*,16µM*,23µM*,?
COc1ccccc1N1CCN(CC[C@H]2CN(C(=O)NC3CCCCC3)CC[C@H]2CC(=O)O)CC1,·,3%,·,·,·,·
O=C1CCC[C@@H]2[C@@H](Cc3ccccc3)[C@H](N3CCN(c4ccccc4)CC3)C[C@@H]3CCN1[C@@H]32,5%,-3%,?,?,7%,-5
Cc1ccc(C2(C)NC(=O)N(CC(=O)Nc3ccc4c(c3)CCC4)C2=O)cc1 (stereo unspecified),0%,22%,?,-23%,2%[9.24 µM],-25
COc1cc(C)cc2oc(=O)c(CC(=O)Nc3cccc(C(C)=O)c3)c(C)c12,·,-4%,·,·,·,·
COc1ccc2cnn(CC(=O)Nc3ccc(F)cc3)c(=O)c2c1OC,·,-15%,·,·,·,·
C/C=C\C=C\C(=O)Nc1cccc(C2=NOC3(C2)C[C@@H](C(N)=O)N(C(=O)C(c2ccccc2)c2ccccc2)C3)c1 (stereo partly specified),-1%,8.9µM*,?,?,-4%,?
COc1ccccc1NC(=O)c1c(NC(=O)c2cccs2)sc2c1CCC(C(C)(C)C)C2 (stereo unspecified),·,-4%,-6%,-4%,·,·
CC(C)(C)NC(=O)CSc1nc2c(c(-c3cccs3)c1C#N)CCCC2,·,-54%,·,·,·,·
CCOC(=O)c1ccccc1NC(=O)CN(c1ccccc1)S(=O)(=O)c1ccc(OCC)cc1,·,0%,23µM*,15µM*,·,·
CCC(=O)N1CCN(c2oc(/C=C/c3ccc(OC)cc3)nc2C#N)CC1,·,0%,·,·,·,·
SMILES,HT1080 IDH1KD tx,12-LOX inh,TDP1 cell CPT,DT40 TDP1 no CPT,HT1080-NT tox,IL-1B inflam inh
CN(C)/C=N/C1=C(C#N)C(c2cccs2)c2ccc3ccccc3c2O1 (stereo unspecified),7.3µM*,?,4.1µM*,4.1µM*,7.3µM*,85
Cc1cccc(Nc2nc(N)nc(N)c2N=O)c1,-16%,-21%,26µM*,21µM*,0%,-57*
COc1ccc(N2CCN(C(=O)c3ccc(CNS(=O)(=O)c4cccc(OC)c4)cc3)CC2)cc1,?,-15%,9.2µM*,23µM*,-6%,-84*
O=C(Nc1ccccc1O)c1cc(S(=O)(=O)N2CCOCC2)ccc1Cl,5%[9.24 µM],·,-2%,?,6%,-9
CCOc1cc(C(=O)N2N=C(C)CC2(O)C(F)(F)F)cc(OCC)c1OCC (stereo unspecified),·,69%,·,·,·,·
Cc1ccc(Oc2nc(CN3CCOCC3)nc3sc4c(c23)CCC(C)C4)cc1 (stereo unspecified),-11%,0%,?,?,-2%,-57*
CN(CCC(=O)Nc1ccc(Br)cc1)Cc1ccccc1,-5%,·,?,?,?,-62*
Cc1cc(C)nc(Nc2nc(C(N)CCc3ccccc3)cs2)n1 (stereo unspecified),?,-12%,?,21µM*,?,-21
Cc1ccoc1C(=O)N1CCCCC1C(=O)O (stereo unspecified),-6%,-6%,?,18µM*,14%,22
CCOC(=O)c1c(C)[nH]c(CCC(=O)Nc2ccc(N(CC)CC)cc2C)c1C,·,-17%,13µM*,?,·,·
COCCN1C(=O)C(C(=O)OC)CC2=C1CC(C)(C)CC2=O (stereo unspecified),1%,-14%,-19%,-11%,0%,12
O=C1C2C3C=CC(C3=C(c3ccccc3)c3ccccc3)C2C(=O)N1Cc1ccccc1 (stereo unspecified),?,388%,?,18µM*,-14%,0
CCOc1ccc(CNC(=O)c2ccc(NC(=O)c3nsc4ccccc34)cc2)cc1,·,-15%,?,-16%,·,·
CCN(c1ccccc1)S(=O)(=O)c1ccc(Cl)c(NC(=O)CN2C(=O)NC3(CCCC3)C2=O)c1,1%,-14%,?,18µM*,-5%,?
O=C(Nc1n[nH]c(=S)s1)c1ccc2ccccc2c1,12%,301%,-9%,3%,20%,-14
CCCCN(CC)CCNC(=O)c1cc2c(=O)[nH]c3ccccc3c2s1,0%,-8%,?,?,0%,·
